Source: PubChem (The Scripps Research Institute Molecular Screening Center)
PRMT1 FP inh: inhibitors of human PRMT1; Q99873; recombinant PRMT1, activity-based probe fluorescence polarization; inhibition, % at 2.79 µM; 370,000 tested, 1.3% active; AID 652257;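 active = inhibition above about 21% made by adding two undisclosed values, limit read from the data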
TCR CD3 inh: human TCR-CD3 binding inhibition; TAMRA-labeled TCR probe fluorescence, biochemical; inhibition, % at 9.4 µM; 360,000 tested, 0.37% active; AID 651800; in the data active = inhibition above about 19%;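 note: recombinant mutant TCR 2C K166C tagged with TAMRA read by polarization; 0% = receptor in buffer alone and 100% = receptor with positive control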
Fam108B inh: counter-screen for RBBP9 inhibitors: inhibitors of mouse Fam108B; recombinant Fam108B, FP-Rh probe fluorescence polarization; inhibition, % at 9.51 µM; 300,000 tested, 0.33% active; AID 1947;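 active = inhibition above the screen mean inhibition plus 3 SD, computed separately per campaign, cut at about 18% in these data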;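 note: inhibitors lower polarization as less probe binds the enzyme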
PAD4 inh: blocks human protein arginine deiminase 4 | Q9UM07 | recombinant PAD4, RCA probe fluorescence polarization | inhibition, % at 6.36 µM | 330,000 tested, 0.41% active | AID 485272;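 active = percent inhibition above a cutoff equal to the mean of all tested compounds plus 3 SD, cut at about 15% in these data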;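 note: 0% = PAD4 with RCA probe and DMSO and 100% = probe without PAD4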
PME-1 primary: PME-1 (human) inhibition; Q9Y570; recombinant PME-1, FP-Rh probe fluorescence polarization; inhibition, % at 5.9 µM; 320,000 tested, 0.53% active; AID 2130;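 active = inhibition above the campaign mean of all compounds plus 3 SD, cut at about 26% in these data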;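 note: competitive labeling of PME-1 active site by serine hydrolase directed probe; 0% = PME-1 with DMSO and 100% = wells lacking PME-1 enzyme; inhibitors block probe labeling so polarization falls and inhibition rises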
Target sequence (Q9Y570 whole entry, looked up): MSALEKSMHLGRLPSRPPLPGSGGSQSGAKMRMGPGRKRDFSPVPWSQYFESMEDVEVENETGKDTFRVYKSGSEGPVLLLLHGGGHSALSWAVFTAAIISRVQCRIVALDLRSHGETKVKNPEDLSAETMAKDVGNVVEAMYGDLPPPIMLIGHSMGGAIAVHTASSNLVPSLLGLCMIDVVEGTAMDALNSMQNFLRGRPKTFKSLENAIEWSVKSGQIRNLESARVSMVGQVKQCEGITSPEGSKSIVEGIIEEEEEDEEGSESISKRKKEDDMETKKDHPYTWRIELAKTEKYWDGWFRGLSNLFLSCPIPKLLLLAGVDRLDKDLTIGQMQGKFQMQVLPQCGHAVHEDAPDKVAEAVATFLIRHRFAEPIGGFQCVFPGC
SIAE inh: inhibitors of human sialic acid acetylesterase SIAE; Q9HAT2; SIAE FP-Rh probe binding, fluorescence polarization; inhibition, % at 9.66 µM; 370,000 tested, 0.69% active; AID 1053197;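 active = inhibition above a cutoff: mean of compounds within the control limits plus 3 SD of those, cut at about 17% in these data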;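 note: 0% = plate median of compound wells and 100% = probe without SIAE protein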
SIAE confirm: confirmation of human SIAE inhibitors | shares compounds with SIAE inh | SIAE FP-Rh activity-based probe, fluorescence polarization | inhibition, % at 9.66 µM | 2,300 tested, 13% active;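 active = mean inhibition of the replicates above the hit cutoff set in the primary screen, cut at about 17% in these data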;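 note: 0% = SIAE with DMSO and probe and 100% = probe without SIAE; inhibitors lower polarization as more probe stays unbound to SIAE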
Numbers without * were called inactive; . = no result given. Compounds with a hit are over-represented: about 2.6% of the library has one in this group of screens.

SMILES	PRMT1 FP inh	TCR CD3 inh	Fam108B inh	PAD4 inh	PME-1 primary	SIAE inh	SIAE confirm
Cc1cccc(CSc2nc3c(c(-c4cccs4)c2C#N)CN(C)CC3)c1	0	6	4	3	-3	2	.
Cc1ccc(S(=O)(=O)N2CCCC2CNC(=O)c2ccccc2)cc1 (centres undefined)	0	7	0	3	-1	22*	3
CN(C)c1ccc(NC(=O)Nc2ccc3c(c2)c(=O)n(C)n3Cc2ccc(Cl)cc2)cc1	15	-2	.	.	.	27*	15
Cc1ccc2c(c1)C1(SC(C)C(=O)N1c1ccc(Cl)cc1)C(=O)N2 (centres undefined)	-4	2	.	.	.	4	.
CCCNC(=O)c1ccc2c(=O)c(O)c(-c3ccc(Cl)c([N+](=O)[O-])c3)[nH]c2c1	0	-3	14	-2	24	28*	7
CC(C)(C)N(NC(=O)Nc1ccc(Cl)cc1)C(=O)c1ccccc1	0	5	0	-3	15	17*	-7
CC(C)N(C(=O)CSc1nnc(-c2cc3ccccc3cc2O)n1Cc1ccco1)C(C)C	0	2	4	4	0	6	.
CN(C)c1ccc(NC2=C([N+](=O)[O-])CS(=O)(=O)C2)cc1	12	7	0	-10	-6	18*	8
Cn1c2ccccc2c2cc(/C=N/NC(=O)c3ccc(N)cc3)ccc21	-3	7	17	0	40*	24*	-3
COC(=O)CCCNC(=O)CCc1nnc(-c2ccc(-c3ccccc3)cc2)o1	-2	3	2	-3	1	18*	0
CSc1ccc(C=NNc2ccc(S(=O)(=O)Nc3ccccc3C(=O)O)cc2[N+](=O)[O-])cc1	2	-1	.	-6	.	12	.
COC(=O)c1cc(-c2ccc(C)cc2)c(=O)n2c1CCC2	2	.	.	.	.	-5	.
Cc1ccc(C(=O)C(OC(=O)CCC(=O)Nc2cccc(C)c2)c2ccccc2)cc1 (centres undefined)	0	11	-3	1	-1	21*	-1
C/C(=N\NC(=O)CCc1c[nH]c2ccccc12)c1ccc([N+](=O)[O-])cc1	0	-3	5	2	14	18*	4
COC(=O)CC1C(=O)NCCN1C(=O)CSc1nc2cc(Cl)ccc2o1 (centres undefined)	-2	2	0	-2	-5	21*	3
CCOC(=O)N1CCN(Cc2c(F)cccc2Cl)CC1	2	1	2	-1	0	18*	3
Cc1cc2c(cc1C)NC(CC(=O)NCc1ccccc1)C(=O)N2 (centres undefined)	3	1	-7	-7	1	-4	.
CC(C(=O)NCc1cccs1)n1cccc1 (centres undefined)	-1	2	-4	-4	-9	20*	2
OCC1(CCc2ccccc2)CCCN(C/C=C/c2ccccc2)C1 (centres undefined)	-1	5	0	1	-5	18*	-2
Clc1cccc(CSc2ncnc3sc4c(c23)CCCC4)c1	-1	.	.	.	.	-1	.
Cc1ccc(SCC(=O)OCC(=O)N(CCC#N)c2ccccc2)cc1C	5	-6	-1	2	-2	29*	5
CSc1nnc(C)c(/C=C/NOCc2ccc(Cl)cc2)n1	2	8	3	-6	-3	18*	0
C[C@H](O)[C@@H]1CN2CCc3c([nH]c4ccccc34)[C@@H]2C[C@@H]1N(C)C(=O)Nc1cccc2ccccc12	10	-7	.	.	.	22*	-6
CCN1CCCC1CNC(=O)C(=O)NC(C)c1ccccc1 (centres undefined)	-4	5	-1	-1	-2	19*	-2
CN(CCO)c1ccc2c(c1)Oc1ccccc1CN(Cc1cn(Cc3ccc(C(F)(F)F)cc3)nn1)S2(=O)=O	0	.	.	.	.	4	.
SMILES	PRMT1 FP inh	TCR CD3 inh	Fam108B inh	PAD4 inh	PME-1 primary	SIAE inh	SIAE confirm
CCCNC(=O)C(Cc1ccc(F)cc1)NC(=O)c1ccc(C#N)cc1 (centres undefined)	-3	4	.	-2	7	20*	-4
O=C(NC1CCCCN(Cc2cccc(Cl)c2)C1=O)C1CCCCC1 (centres undefined)	5	.	.	.	.	-8	.
Cn1cccc1/C=N/NC(=O)c1cc2ccccc2cc1O	-4	-2	5	-7	23	17*	1
COc1ccc(C(C#N)=C2C=C(Cl)C(=NO)C=C2Cl)cc1	1	0	.	.	.	6	.
COc1ccc(NC(=O)Nc2cccs2)cc1OC	2	0	2	7	-3	18*	8
Cc1[nH]c2ccc(F)cc2c1CCN1C(=O)OC(C)(C)C1(C)O (centres undefined)	0	-7	4	2	-10	26*	3
Oc1ccc(CNc2ccc(C(F)(F)F)cc2F)c2cccnc12	10	.	.	.	.	4	.
COc1cccc(-c2noc(C(C)n3nc(C)c([N+](=O)[O-])c3C)n2)c1 (centres undefined)	0	0	-5	6	-7	34*	-1
CNC(=S)N/N=C/c1cn(Cc2ccc(F)cc2)c2ccccc12	1	-1	11	-2	19	19*	9
COc1ccc(S[C@]2(C(=O)N(C)C)CC(=O)N[C@@H]2c2ccc(OC)cc2)cc1	12	.	.	.	.	3	.
COc1ccc(OC)c(NC(=O)CCC(=O)Nc2nnc(C(F)(F)F)s2)c1	0	3	-1	2	-11	3	.
CN(C(=O)COC(=O)c1ccc(Cl)c(S(=O)(=O)N2CCCCCC2)c1)C1CCS(=O)(=O)C1 (centres undefined)	-3	-1	.	5	.	19*	3
O=C(Nc1ccc(F)cc1)OC1CC2CC1[C@H]1CCCCN1C2 (some centres undefined)	1	.	.	.	.	5	.
O=C(N/N=C/c1ccc(-c2ccccc2[N+](=O)[O-])o1)c1cncc(Br)c1	5	4	6	-1	12	-1	.
Cc1ccc(C(=O)NC(=S)N2CCN(C)CC2)cc1Br	4	-12	.	.	.	2	.
COCCN(CCOC)C(=S)Nc1cc(S(=O)(=O)N(C)C)ccc1C	-9	6	-4	5	-4	20*	-4
Cn1c(=O)oc2cc(S(=O)(=O)N3CCC(C(=O)N4CCN(c5ccc(F)cc5)CC4)CC3)ccc21	-2	1	0	-3	-1	20*	5
CS(=O)(=O)N1CCN(c2ccc(NC(=S)NC(=O)c3ccccc3[N+](=O)[O-])cc2)CC1	-1	3	-3	-2	3	20*	-1
Oc1ccccc1C=NNC(=S)NN=Cc1ccccc1O	3	18	.	.	.	42*	52*
Cn1c(SCC2CCC2)nnc1-c1ccco1	0	.	.	.	.	-2	.
Cc1sc2ncnc(Sc3ccccc3C(=O)Nc3ccc(C#N)cc3)c2c1C	2	-3	1	3	0	1	.
O=C(Nc1c(-c2ccc(C(F)(F)F)cc2)nc2ncccn12)c1ccc(F)cc1	4	.	.	.	.	0	.
CCCNC(=O)c1[nH]c(C)c(C(=O)OCC)c1C	.	.	3	2	2	.	.
Cc1cccc(NCc2nc(SCC(=O)Nc3ccccc3Br)n[nH]2)c1	1	-2	-1	-2	6	5	.
